# Assay results reported in the supplement of paper PMC8728848.
# The entries come from a sample that favours the strongest signals as a whole.
# B1: SIGNR8 (Mus musculus) (protein)
# chain: MAGEPEFHQSKNHEEEVTSGEQGFAEHDPEGLICSSKSLQGHLTQVPWLLLLLISLGLFLLMLATLVQVSRIRAYSQGQTQDQQGSSSLDKVAVPREQTHSGLEQIQQIQQQLTQFNASLAGLCRPCPWDWELFQGSCYLFSRTLGSWETSASSCEDLGAHLVIVNSVSEQRFMKYWNVRKNQRSWIGLSDHIHEGSWQWVDGSALKFSFWKEGEPNNDGDEDCVELFMDDWNDNKCTEQNFWVCEQPSAPCPHH
# Tests used:
# Assay in all cases: glycan array binding signal (z-score within array); higher = stronger binding
# Conditions in all cases: glycan notation: IUPAC condensed, linker removed
# [1] = biological target: Fuc(a1-2)[Gal(a1-3)]Gal
# In short: (§1)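 The binding signal is a Z-score computed within each array. Data were drawn from 3228 arrays in the Consortium for Functional Glycomics database, restricted to those with a known protein sequence. Scores were averaged over arrays of the same protein sequence at different concentrations or buffers, and over linkers, and negative values can be taken as non-binding.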
# [2] = biological target: Fuc(a1-2)[Gal(a1-4)]Gal(b1-4)GlcNAc
# In short: as §1
# [3] = biological target: Fuc(a1-2)[GalNAc(a1-3)]Gal(b1-4)[Fuc(a1-3)]GlcNAc
# In short: as §1
# [4] = biological target: Fuc(a1-3)[Gal(b1-4)]GlcNAc(b1-4)Gal(b1-4)[Fuc(a1-3)]GlcNAc
# In short: as §1
# [5] = biological target: Fuc(a1-3)[GalNAc(b1-4)]GlcNAc
# In short: as §1
# [6] = biological target: Gal(a1-3)Gal
# In short: as §1
# [7] = biological target: Gal(a1-3)Gal(b1-4)GlcNAc
# In short: as §1
# [8] = biological target: Gal(a1-3)[Gal(a1-4)]Gal(b1-4)GlcNAc
# In short: as §1
# [9] = biological target: Gal(b1-3)Gal
# In short: as §1
# [10] = biological target: Gal(b1-3)GalNAc(b1-4)[Neu5Ac(a2-3)]Gal(b1-4)Glc
# In short: as §1
# [11] = biological target: Gal(b1-3)GlcNAc(b1-3)Gal(b1-4)Glc
# In short: as §1
# [12] = biological target: Gal(b1-3)[Neu5Ac(b2-6)]GalNAc
# In short: as §1
# [13] = biological target: Gal(b1-4)GlcNAc(b1-3)Gal(b1-4)GlcNAc(b1-3)Gal(b1-4)GlcNAc
# In short: as §1
# [14] = biological target: Gal(b1-4)GlcNAc(b1-6)[Gal(b1-3)]GalNAc
# In short: as §1
# [15] = biological target: GalNAc(a1-3)Gal
# In short: as §1
# [16] = biological target: GlcNAc(b1-3)Gal(b1-4)GlcNAc
# In short: as §1
# [17] = biological target: Man(a1-3)[Man(a1-6)]Man
# In short: as §1
# [18] = biological target: Neu5Ac(a2-3)Gal(b1-3)[Fuc(a1-4)]GlcNAc(b1-3)Gal(b1-4)[Fuc(a1-3)]GlcNAc
# In short: as §1
# [19] = biological target: Neu5Ac(a2-3)[GalNAc(b1-4)]Gal(b1-4)Glc
# In short: as §1
# [20] = biological target: Neu5Ac(a2-3)[GalNAc(b1-4)]Gal(b1-4)GlcNAc
# In short: as §1
# [21] = biological target: Neu5Ac(a2-6)Gal(b1-4)Glc
# In short: as §1
binder,measurement,setting,value
B1,glycan array binding signal (z-score),[1],2.32
same,glycan array binding signal (z-score),[2],3.32
same,glycan array binding signal (z-score),[3],-0.386
same,glycan array binding signal (z-score),[4],-0.385
same,glycan array binding signal (z-score),[5],-0.369
same,glycan array binding signal (z-score),[6],2.62
same,glycan array binding signal (z-score),[7],3.18
same,glycan array binding signal (z-score),[8],4.59
same,glycan array binding signal (z-score),[9],4.35
same,glycan array binding signal (z-score),[10],-0.329
same,glycan array binding signal (z-score),[11],-0.386
same,glycan array binding signal (z-score),[12],-0.394
same,glycan array binding signal (z-score),[13],1.7
same,glycan array binding signal (z-score),[14],2.18
same,glycan array binding signal (z-score),[15],-0.329
same,glycan array binding signal (z-score),[16],-0.398
same,glycan array binding signal (z-score),[17],-0.373
same,glycan array binding signal (z-score),[18],-0.393
same,glycan array binding signal (z-score),[19],-0.4
same,glycan array binding signal (z-score),[20],-0.4
same,glycan array binding signal (z-score),[21],-0.394
